Screening results (PubChem)
Rows were chosen to be rich in hits. Some 11% of all compounds tested hit in one or more screens of this group.
HCV inh – HCV inhibition; 3.4% of 340,000 active; Huh7.5.1 HCVcc-Cre infection, luciferase reporter, 44 h; Potency, µM (top dose mostly 41.8 µM), without a hit: at the top dose activity change, negative = inhibition, most hits filed as inhibitors; AID 651820
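Whole-lifecycle infectious HCVcc-Cre system; cells 1,000/well, compound then virus (~0.5 moi) added 4 h after plating, 44 h culture. Luciferase read 15 sec following 15 min substrate incubation, room temp.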
Pf growth 96h – inhibits malaria parasite growth, 96 h | Potency, µM (doses to about 28.7 µM), for the others: top-dose activity change, negative = inhibition, most hits filed as inhibitors | 6.9% of 320,000 active | AID 504834 | P. falciparum luciferase reporter growth, 96 h
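Infected RBCs, 2% Hct / 0.05% parasitemia final; luciferase-reporter P. falciparum; cpd 96 h, 37 C, 5% CO2; luciferase detection reagent; luminescence.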
AMA1 RON2 block – AMA1-RON2 (P. falciparum) interaction inhibition. AlphaScreen AMA1-biotinylated RON2 peptide binding. Potency, µM (highest dose often 58.2 µM), inactives show at the highest dose activity change, negative = inhibition, usual class: inhibitors. 0.2% of 360,000 active;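 note: 0% = vehicle wells and -100% = peptide control; nearly all actives have a fitted effect of over 45% in size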
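AMA1 (3D7) with his tag at 25 nM final met compounds first, then biotinylated RON2 peptide at 25 nM; detection used donor plus acceptor beads, 10 µg/mL apiece, read by AlphaScreen after 30 min at room temperature.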
Pf growth 48h – inhibits P. falciparum growth in the first generation, 48 h. AID 504832. Potency, µM (doses to about 28.7 µM), for the others: at the top dose activity change, negative = inhibition, most hits filed as inhibitors. 5.9% of 310,000 active. P. falciparum luciferase growth in erythrocytes, 48 h
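Luciferase-expressing P. falciparum in infected erythrocytes (2% hematocrit, 0.1% parasitemia final) in RPMI 1640/0.5% Albumax were exposed to compound for 48 hours at 37 C, 5% CO2; growth read as luminescence.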
Active calls of the source: *; u = inconclusive; x = no result given; [ ] = another dose, or the depositor's remark. Calls come from the whole dose curve; as a rule, active = well fitted curve in the direction sought with a large enough effect; inconclusive = small, poorly fitted or top-dose-only effect, or another doubt; inactive = no such curve, though single readings can be large; an effect the other way counts as inactive or inconclusive. Unless noted, % is set by controls: 0 for no effect and ±100 for the full control effect; potency is the fitted concentration of half-maximal effect.

SMILES	HCV inh	Pf growth 96h	AMA1 RON2 block	Pf growth 48h
C#CCOCCOCCOCCNc1nc(N2CCN(C(=O)Cn3cc(CCCN=C(N)N)nn3)CC2)nc(N2CCN(C(=O)[C@H](CCCCN)n3cc(CC(C)O)nn3)CC2)n1 (stereo not given in full)	21.1%	u	-1.8%	u
CCCC(=O)C1C(=O)CC(C)(C)C(c2cc(C)no2)C1=O (stereo not given)	-0.8%	0.117µM*	-2.0%	7.0%
Cn1cc(CN2CCc3ccccc3C2)c2ccccc21	2.8%	-4.0%	-4.7%	u
CCNC(=O)COC(=O)c1cc(-c2ccco2)nc2ccccc12	11.4%	20.0%	-28.9%	-1.0%
CSc1sc(C(=O)NCC2CC2)cc1S(=O)(=O)C(C)C	-2.1%	-4.2%	-0.8%	2.33µM*
C/C(=C\c1csc(C)n1)[C@@H]1C[C@@H]2O[C@]2(C)CCC[C@H](C)[C@H](O)[C@@H](C)C(=O)C(C)(C)[C@@H](O)CC(=O)O1	x	u	x	0.0013µM*
CCN(CC)CCNC(=S)Nc1ccc2nc(N3CCOCC3)cc(C)c2c1	u	-15.1%	3.7%	20.4%[0.00184 µM]
Cc1ccc2[nH]c3c(N4CCCCCC4)ncnc3c2c1	3.16µM*	u	x	2.62µM*
COc1ccc(CN2C(=O)CCCC2(C)c2nc3ccccc3[nH]2)cc1 (stereo not given)	x	x	-7.0%	x
COc1ccccc1C1=NN(C(=O)c2ccccc2)C(c2ccc(Br)cc2)C1 (stereo not given)	-9.6%	4.1%	-14.1%	3.7µM*
Cc1cccc(C)c1-n1ncc(C(=O)NC2CCCC2)c1C1CCNCC1	2.1%	7.9%	-12.0%	-9.2%
Nc1nc2c(ncn2[C@@H]2O[C@H](CNCc3cnc(N4CCOCC4)s3)[C@@H](O)[C@H]2O)c(=O)[nH]1	x	x	13.1%	x
Oc1ccc(Cc2ccccc2)c2cccnc12	u	x	18.3%	x
CC(=O)c1ccc(OC(C)C(=O)NCC2(N3CCOCC3)CCCCC2)cc1 (stereo not given)	3.5%	x	-5.5%	x
COCCN(Cc1nc(C2(c3ccc(C)cc3)CCCC2)no1)C(C)C	-8.1%	13.1µM*	-0.9%	u
Cc1csc(NC(=O)CCc2c(C)nc3cc(-c4ccc(Cl)cc4)nn3c2C)n1	-8.1%[8.37 µM]	14.7µM*	-1.5%	u
CCN1C(=O)[C@H]2[C@H]3CN=C(SC)N3[C@@](Cc3ccccc3)(C(=O)OC)[C@H]2C1=O	0.562µM*	x	5.9%	x
C/C(O)=C(/C#N)c1nc2ccccc2[nH]1	3.3%	-12.8%	24.9%	36.8%
CNc1nc(-c2ccc3c(c2)CCN3C(=O)c2ccccc2F)cs1	11.2µM*	43.4%	-12.5%	u
O=C(NCc1ccccc1Cl)C1CCC(=O)N(CC2CCCCC2)C1 (stereo not given)	3.3%	15.9%	-9.7%	2.9%
Cc1ccc(N(C(=O)c2snc(C(N)=O)c2N)C(C(=O)NCCC(C)C)c2ccco2)cc1 (stereo not given)	31.6µM*	u	-6.7%	-25.5%
C/C(=N\NC(=O)C1CC1)c1ccc(Cl)cc1	8.4%	5.22µM*	-6.6%	u
O=C1c2ccccc2C(=O)N1c1cccc(-c2csc(Nc3ccc4c(c3)OCO4)n2)c1	-1.3%	10.4µM*	x	17.8%
COCCN(CC1CCCN(C2Cc3ccccc3C2)C1)C(=O)CCC(F)(F)F (stereo not given)	-11.2%	0.415µM*	-1.5%	4.7%
Cn1nnnc1Sc1ncnc2scc(-c3cccc(S(C)(=O)=O)c3)c12	x	u	x	10.4µM*
SMILES	HCV inh	Pf growth 96h	AMA1 RON2 block	Pf growth 48h
COc1ccc(NC(=O)CN(c2ccc([N+](=O)[O-])cc2)S(=O)(=O)c2ccccc2)cc1	u	-26.1%	-14.6%	u
C/C=C(\C)C(=O)NCCN1C2=NC[C@H](Cc3ccccc3)N2C[C@H]1Cc1ccc(O)cc1	3.9%	3.7µM*	-6.3%	-20.7%
Cc1cc(C)c(C)c(S(=O)(=O)N2CCC(C(=O)NNC(=O)c3ccccc3O)CC2)c1C	7.08µM*	3.1%	85.8%	8.3%
O=C(CCNC(=O)C1CCN(S(=O)(=O)c2ccc(F)cc2)CC1)NC1CC1	21.3%	7.0%	0.0%	35.3%
O=C(NCCCN1CCCC1=O)c1cccc(S(=O)(=O)Nc2ccc(F)cc2)c1	0.9%	13.1µM*	-2.4%[11.6 µM]	u
C#CCOCCOCCOCCNc1nc(N2CCN(C(=O)Cn3cc(CCCN=C(N)N)nn3)CC2)nc(N2CCN(C(=O)[C@H]([C@@H](C)O)n3cc(CCCCN)nn3)CC2)n1	14.3%	10.4µM*	-7.0%	0.4%
Cc1ccc(C2CC(=O)C=C(Nc3ccc(Cl)cc3)C2)cc1 (stereo not given)	3.1%	32.1%	-2.1%	14.7µM*
Cc1ccc(C)c(Cn2nnc3c(=O)[nH]c(C4CCN(C(=O)c5ccco5)CC4)nc32)c1	7.1%	-10.5%	-3.0%	u
